# This is a sample that favours compounds with a hit; in the whole collection about 2.9% have one here.
# Fam108B inh = mouse Fam108B serine hydrolase inhibitors, primary screen, counter-screen for RBBP9 inhibitor project, biochemical, fluorescence polarization; inhibition, % at 9.51 µM; recombinant Fam108B, FP-Rh probe fluorescence polarization; 300,000 compounds, 0.33% hits;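 active means inhibition above the screen mean inhibition plus 3 SD, computed separately per campaign, cut at about 18% in these data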;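 further: inhibitors lower polarization as less probe binds the enzyme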
# PAFAH1B3 inh = PAFAH1B3 enzyme inhibitors, primary screen, biochemical, fluorescence polarization, human; recombinant PAFAH1B3, FP-rhodamine probe; inhibition, % at 3.39 µM; 340,000 compounds, 0.28% hits; AID 492972, 2010;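 active means inhibition above the screen-wide average of all tested compounds plus 3 SD, cut at about 25% in these data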;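 further: 0% = enzyme with DMSO only and 100% = wells lacking PAFAH1B3 protein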
# PAFAH2 FP inh = PAFAH2 enzyme inhibitors, primary screen, biochemical, fluorescence polarization, human; Platelet-activating factor acetylhydrolase 2, cytoplasmic (Homo sapiens), Q99487; inhibition, % at 3.39 µM; recombinant PAFAH2, FP-rhodamine activity probe; 340,000 compounds, 0.99% hits;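 active means inhibition above the mean over all tested compounds plus 3 SD, cut at about 30% in these data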;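 further: inhibitors block probe labeling of enzyme so polarization drops; 0% = enzyme with DMSO and 100% = wells lacking PAFAH2 protein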
# PAFAH1B2 FP inh = PAFAH1B2 enzyme inhibitors, primary screen, biochemical, fluorescence polarization, human; recombinant PAFAH1B2, FP-rhodamine activity probe; inhibition, % at 3.39 µM; Platelet-activating factor acetylhydrolase IB subunit alpha2 (Homo sapiens), P68402; 340,000 compounds, 1.2% hits;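 active means inhibition above the mean of all tested compounds plus 3 SD, cut at about 24% in these data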;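 further: 0% = enzyme with DMSO and 100% = wells lacking PAFAH1B2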
# Target sequence (P68402 whole entry, looked up): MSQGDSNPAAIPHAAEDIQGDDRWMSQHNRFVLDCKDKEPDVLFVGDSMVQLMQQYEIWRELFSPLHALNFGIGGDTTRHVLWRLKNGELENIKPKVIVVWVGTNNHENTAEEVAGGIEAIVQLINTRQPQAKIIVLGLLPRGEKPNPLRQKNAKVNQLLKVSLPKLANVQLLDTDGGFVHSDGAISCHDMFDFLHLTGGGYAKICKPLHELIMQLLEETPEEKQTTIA
# PME-1 primary = PME-1 inhibitors via competitive probe labeling, primary screen, biochemical, fluorescence polarization, FP-Rh probe, HTS. Protein phosphatase methylesterase 1 (Homo sapiens), Q9Y570. recombinant PME-1. inhibition, % at 5.9 µM. 320,000 compounds, 0.53% hits. AID 2130, 2009;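 active means inhibition above the campaign mean of all compounds plus 3 SD, cut at about 26% in these data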;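 further: competitive labeling of PME-1 active site by serine hydrolase directed probe; 0% = PME-1 with DMSO and 100% = wells lacking PME-1 enzyme; inhibitors block probe labeling so polarization falls and inhibition rises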
# pPAFAH inh = pPAFAH enzyme inhibitors, primary screen, biochemical, fluorescence polarization, human | recombinant pPAFAH, FP-rhodamine probe fluorescence polarization | inhibition, % at 3.39 µM | Platelet-activating factor acetylhydrolase (Homo sapiens), Q13093 | 330,000 compounds, 1.5% hits;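 active means inhibition above the mean inhibition across the screen plus 3 SD, cut at about 25% in these data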;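 further: inhibitors block binding of the rhodamine activity-based probe so polarization drops; 0% = enzyme with DMSO and 100% = wells lacking pPAFAH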
# Target sequence (Q13093 whole entry, looked up): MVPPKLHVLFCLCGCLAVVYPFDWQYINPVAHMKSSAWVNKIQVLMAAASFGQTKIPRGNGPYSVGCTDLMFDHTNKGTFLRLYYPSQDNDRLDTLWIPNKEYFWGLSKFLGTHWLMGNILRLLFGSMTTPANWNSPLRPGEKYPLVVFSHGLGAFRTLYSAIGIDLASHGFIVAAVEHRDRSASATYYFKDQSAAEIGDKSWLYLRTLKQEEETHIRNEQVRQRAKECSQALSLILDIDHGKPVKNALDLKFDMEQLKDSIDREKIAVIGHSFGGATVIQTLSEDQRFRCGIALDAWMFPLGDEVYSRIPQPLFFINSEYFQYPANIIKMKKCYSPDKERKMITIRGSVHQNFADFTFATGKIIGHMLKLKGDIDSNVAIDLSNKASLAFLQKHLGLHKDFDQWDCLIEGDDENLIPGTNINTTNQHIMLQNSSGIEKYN
# * hit, by the source's call; / = not tested or not shown.
SMILES,Fam108B inh,PAFAH1B3 inh,PAFAH2 FP inh,PAFAH1B2 FP inh,PME-1 primary,pPAFAH inh
CCCCCCc1cc2cc(C(=O)OCC)c(=O)oc2cc1O,2.6,1.8,7.5,4.0,3.1,-1.0
N=C1/C(=C\c2ccc(-c3ccc(C(=O)O)cc3)o2)C(=O)N=C2SC=C(c3ccccc3)N12,/,24.8,33.6*,27.9*,/,/
CC12CC3CC(C)(C1)CC(C(=O)NCc1ccncc1)(C3)C2,1.2,9.1,0.3,18.7,-3.7,4.6
Cc1ccc(C)n1C(CC(=O)O)c1ccc(C#N)cc1 (stereo not given),1.4,/,/,/,1.6,25.4*
CC(=O)c1ccc(NC(=O)COC(=O)c2ccc(F)cc2F)cc1,0.4,-10.7,28.5,3.5,-2.5,19.3
Cc1ccc(NC(=O)c2cc(S(=O)(=O)N3CCCCC3)ccc2N2CCOCC2)cc1S(=O)(=O)N(C)C,/,25.5*,27.8,27.1*,/,/
O=[N+]([O-])c1cc(C=Nc2cccc3c(O)cccc23)ccc1Cl,6.4,/,/,/,2.6,24.9*
CCOc1ccc(C(=O)NCc2ccco2)cc1OCC,2.7,1.6,-2.7,6.0,4.5,1.4
Cc1cc(NC(=O)CSc2nc3ccccc3c(=O)n2Cc2ccccc2)no1,-2.0,-4.1,0.5,7.1,0.1,0.9
COc1cccc(NC(=O)CC(=O)c2ccccc2)c1,-1.6,7.5,-0.5,-2.9,-4.0,-22.1
COc1ccc(S(=O)(=O)N(C)CC(=O)NCCN2CCOCC2)cc1Cl,-1.1,-4.2,-5.6,3.3,3.8,3.2
O=C(NCc1ccco1)c1ccc(Cl)cc1[N+](=O)[O-],/,1.6,1.8,5.5,/,/
O=C(Nc1nc2ccccc2[nH]1)C12CC3CC(CC(C3)C1)C2,-2.1,-0.2,16.6,28.5*,-5.1,-2.5
CCN(CC)c1cccc(OC2=NS(=O)(=O)c3ccccc32)c1,6.0,-3.3,2.3,-0.8,11.0,24.9*
COC(=O)N1C(=O)[C@](c2ccccc2)(C2CCCC2)N1C(=O)OC,-2.7,-3.0,2.1,1.3,69.6*,0.8
CC(=O)Nc1ccc2nc3c(=O)n(C)c(=O)n(C)c3nc2c1,7.9,16.5,5.5,8.2,-0.1,29.7*
COc1ccc(OC)c(NC(=O)CSc2nc(=O)n(CCN3CCOCC3)c3c2CCCC3)c1,1.9,7.9,4.6,0.1,3.1,1.9
CC(OC(=O)c1cc(S(=O)(=O)N2CCOCC2)ccc1F)C(=O)NCc1ccc2c(c1)OCO2 (stereo not given),1.5,3.6,3.8,3.1,4.5,3.3
CCOc1ncccc1C(=O)OCC(=O)Nc1cc(C(C)(C)C)ccc1OC,/,3.0,6.2,6.0,/,28.4*
COc1ccc(CN2C(=O)c3ccccc3C2C(=O)NC2CCC(C)CC2)c(OC)c1 (stereo not given),3.3,10.6,1.2,25.7*,-0.8,10.7
CCc1ccccc1OCC(=O)Nc1cccc(S(=O)(=O)N2CCCC2)c1,/,4.2,-4.0,4.1,/,/
COc1cccc(CNC(=O)C2CCN(S(=O)(=O)c3cccc4nonc34)CC2)c1,-2.6,-2.8,12.2,5.2,4.0,6.7
O/N=C1/C2C3C(Br)C4C5CC(C1C53)C24 (stereo not given),-2.1,10.0,5.1,29.4*,0.1,2.5
CCN(CCCNC(=O)c1nn(C)c2c1CS(=O)(=O)c1ccccc1-2)Cc1ccccc1,1.6,-1.0,-4.6,-1.7,8.0,2.6
CC(C)(C)c1cc(OS(C)(=O)=O)ccc1O,-0.3,6.6,-3.4,10.3,-3.6,3.5
SMILES,Fam108B inh,PAFAH1B3 inh,PAFAH2 FP inh,PAFAH1B2 FP inh,PME-1 primary,pPAFAH inh
COc1ccccc1C(=O)OCCCN=C1NS(=O)(=O)c2ccccc21,-0.4,0.3,1.6,5.0,0.7,0.6
CC1CCN(S(=O)(=O)c2ccc(Cl)s2)CC1,/,8.3,-6.5,25.4*,/,1.2
CCc1ccc(/C=C2\Oc3cc(OC(=O)N4CCOCC4)ccc3C2=O)cc1,0.5,8.7,3.0,3.4,-14.3,26.3*
COc1cc(NC(=O)Cn2cnc3c(SC)nc(N)nc32)cc(OC)c1OC,/,5.6,0.3,7.6,/,3.0
Cc1nn(-c2ccccc2)nc1C(=O)c1c(C)[nH]n(-c2ccccc2)c1=O,-4.9,14.2,4.8,0.9,1.0,-3.8
CCOC(=O)CSc1nc2sc3c(c2c(=O)[nH]1)CC(C)(CC)OC3 (stereo not given),-2.8,5.3,-2.9,3.1,-5.5,-6.1
COc1ccc(/C=C/C(=O)OCC(=O)Nc2ccc(OC)c(S(=O)(=O)N3CCCCC3)c2)cc1,-16.6,-7.8,29.0,-7.6,-15.8,-0.6
O=C1CN(C(=O)COC(=O)c2ccc([N+](=O)[O-])s2)c2ccccc2N1,/,45.8*,32.1*,14.0,/,14.1
COc1cc2c(C#N)c(N3CCN(c4ccccc4OC)CC3)nc(N)c2c(N)n1,11.8,16.9,5.3,-3.0,72.5*,10.6
CCOC(=O)c1sc(=S)n(-c2ccccc2)c1N,4.9,-3.4,1.0,-1.7,-3.8,3.2
Cc1ccc(N/N=C(\C#N)C(N)=S)c(C)c1,5.3,10.4,0.3,-2.2,93.0*,3.7
COc1ccc2c(c1)O/C(=C\c1ccccc1C)C2=O,1.4,3.8,-8.4,2.2,8.3,27.2*
CN(CC(=O)Nc1ccccc1Cl)C(=O)COC(=O)CSc1ccc(F)cc1,5.5,-4.0,0.1,14.9,-2.1,22.6
CN(C)c1ccc(NC(=O)CSc2nc3ccccc3c(=O)n2C2CCCCC2)cc1,4.4,12.2,0.8,4.1,0.9,34.2*
COc1ccc(/C=N/NC2=NS(=O)(=O)c3ccccc32)cc1,2.9,12.2,-8.0,3.3,-1.3,5.6
CC1CCCC(NC(=O)c2cccc(S(=O)(=O)N3CCN(c4ccccc4)CC3)c2)C1C (stereo not given),-1.8,4.4,-1.3,-4.4,-2.3,2.9
O=C(O/N=C1/CCCc2occc21)c1ccc(Cl)cc1Cl,-0.6,1.8,7.9,33.7*,-3.7,0.1
COc1ccc(C(=O)N2CCN(C3CCCCC3)CC2)cc1OC,-0.3,0.8,-1.8,4.9,1.2,2.0
Cc1cc2[nH]c(=O)c(=O)[nH]c2cc1S(=O)(=O)N1CCC(C)CC1,0.1,6.8,3.2,25.0*,-5.6,5.1
CCOc1ccccc1CNc1ccc(O)cc1,/,25.7*,34.6*,20.7,/,/
COc1ccc(-n2nnnc2SCC(=O)N2CCCc3ccccc32)cc1OC,1.1,-1.1,-5.4,4.6,-4.9,4.2
O=C(c1cc2c(s1)CCCCC2)N1CCN(c2ncccn2)CC1,3.9,2.3,6.4,4.6,7.5,17.9
COc1ccc(-c2[nH]c(-c3ccc(SC)cc3)nc2SCC(=O)Nc2nccs2)cc1,35.5*,24.9,-20.5,27.1*,70.2*,7.2

# High-throughput results as filed in PubChem BioAssay.
